Our source for the double positive events and percent response (vesicle binding) values is PubChem BioAssay AID2810 (NMMLSC, 2010).

Screen size: about 1,200 compounds; about 65 (5%) were called active.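 The calls were made as follows: active = at either tested dose, response and 90th-percentile vesicle-stain brightness of CD8 cells under set limits and under 9% cells vesicle-bound; inactive = the rest.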 What follows is part of a selection rich in actives, with near analogues and random picks from the rest.

This assay is described as follows: modulators of CD8 T cell-vesicle binding, confirmation, cherry-picked primary hits, two concentrations (AID 2810).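 As to all read-outs here: lower values mean blocking of vesicle binding.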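 As to percent response (vesicle binding): ratio of mean FL2 vesicle stain of CD8+ cells to that row's control.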 Particulars: 2C CD8+ T cell-vesicle binding, flow cytometry; for double positive events: CD8+/vesicle+ events.
The mark [1] stands for this setting: at 15.4 µM, stronger effect = lower value.

In the case of `CCCN1CCN(CCCNC(=O)c2cc3c(s2)-c2ccccc2OC3)CC1`, the double positive events is, setting by setting: (at 7.7 µM) 22.7%; under setting [1], 9.3%. For the same compound, the percent response (vesicle binding) runs as follows: under setting [1], 171% (inactive); (response, at 7.7 µM) 229%.

`CN(C)S(=O)(=O)c1ccc(NC(=O)c2ccc([N+](=O)[O-])cc2)cc1`: the double positive events runs as follows: (at 7.7 µM) 25.4%; under setting [1], 22.8%. Also, the percent response (vesicle binding) under setting [1] is 217% (inactive) and the percent response (vesicle binding) (response, at 7.7 µM) worked out at 312%.

With `COc1ccccc1NS(=O)(=O)c1ccc(C)c(NC(=O)c2ccc(S(=O)(=O)N3CCCCCC3)cc2)c1`, the double positive events runs as follows: (at 7.7 µM) 11.9%; under setting [1], 35.5%. The percent response (vesicle binding) was 332% (inactive) under setting [1] and 182% (response, at 7.7 µM).

With `O=C(CSCCO)N1CCc2ccccc21`, the double positive events (at 7.7 µM) stood at 9.8% and the double positive events under setting [1] turned out to be 26%. In addition, the percent response (vesicle binding) under setting [1] is 310% (inactive) and the percent response (vesicle binding) (response, at 7.7 µM) was found to be 415%.

Regarding `Cc1oc(-c2ccccc2)nc1Cn1cccc1C1=NC(c2ccccc2)CO1` (configuration not stated), the double positive events came out at 13.6% (at 7.7 µM) and 14.5% under setting [1]. The percent response (vesicle binding) is 105% (inactive) under setting [1] and 179% (response, at 7.7 µM).

On to `Cc1ccc(S(=O)(=O)Nc2c3ccccc3nc(=O)n2-c2ccccc2)cc1`, for which the double positive events is 21.4% (at 7.7 µM) and 7.9% under setting [1]. For the same compound, the percent response (vesicle binding) is 50.6% (active) under setting [1] and 180% (response, at 7.7 µM).

In the case of `O=C(COc1ccccc1)Nc1cc(S(=O)(=O)N2CCOCC2)ccc1N1CCCC1`, the double positive events turned out to be 28.3% (at 7.7 µM) and 4.1% under setting [1]. In addition, the percent response (vesicle binding) was 138% (inactive) under setting [1] and 164% (response, at 7.7 µM).

For the compound `CCC(C)c1ccc(NC(=O)NCc2cccnc2)cc1` (configuration not stated), the double positive events is, setting by setting: (at 7.7 µM) 8.6%; under setting [1], 27.9%. Besides, the percent response (vesicle binding) under setting [1] is 260% (inactive) and the percent response (vesicle binding) (response, at 7.7 µM) was 356%.

Regarding `COc1ccc(C(=O)O)cc1S(=O)(=O)Nc1cccc(C)c1`, the double positive events runs as follows: (at 7.7 µM) 14.1%; under setting [1], 17.7%. Further, the percent response (vesicle binding) was 296% (inactive) under setting [1] and 181% (response, at 7.7 µM).

Consider `Cc1ncc([N+](=O)[O-])n1Cc1cccc(F)c1`, for which the double positive events amounted to 7.3% (at 7.7 µM) and 11.5% under setting [1]. The percent response (vesicle binding) by setting is: under setting [1], 118% (inactive); (response, at 7.7 µM) 274%.

On to `O=C(c1ccccc1Cl)N1CCCC(c2nc3c(nnn3Cc3ccccc3)c(=O)[nH]2)C1` (configuration not stated), for which the double positive events by setting is: (at 7.7 µM) 9.2%; under setting [1], 17.6%. Also, the percent response (vesicle binding) was 132% (inactive) under setting [1] and 181% (response, at 7.7 µM).

For the compound `Cc1ccsc1C(=O)OCC(=O)N1CCN(c2ccccc2)CC1`, the double positive events runs as follows: (at 7.7 µM) 17.9%; under setting [1], 27%. The percent response (vesicle binding) is 263% (inactive) under setting [1] and 143% (response, at 7.7 µM).

For `COC(=O)[C@]1(C)N[C@H](CN(C)S(=O)(=O)c2ccc(OC(F)(F)F)cc2)[C@@H]2C(=O)N(C)C(=O)[C@@H]21`, the double positive events by setting is: (at 7.7 µM) 9.2%; under setting [1], 26.1%. Besides, the percent response (vesicle binding) is 907% (inactive) under setting [1] and 443% (response, at 7.7 µM).

With `COc1ccc(NCc2nc3ccccc3n2CCOc2ccccc2)cc1`, the double positive events by setting is: (at 7.7 µM) 35.8%; under setting [1], 10.6%. Further, the percent response (vesicle binding) runs as follows: under setting [1], 221% (inactive); (response, at 7.7 µM) 261%.

On to `COc1ccc(NC(=O)CC2C(=O)N(Cc3ccccc3)C(=S)N2CCN2CCOCC2)cc1` (configuration not stated), for which the double positive events by setting is: (at 7.7 µM) 13%; under setting [1], 0.6%. Further, the percent response (vesicle binding) under setting [1] is 20% (active) and the percent response (vesicle binding) (response, at 7.7 µM) was found to be 196%.

In the case of `O=C1CCCc2sccc2N1`, the double positive events reads like this: (at 7.7 µM) 17.6%; under setting [1], 1.1%. Besides, the percent response (vesicle binding) is 33.4% (active) under setting [1] and 308% (response, at 7.7 µM).

On to `CCCCNS(=O)(=O)c1ccc(OCC(=O)OC)cc1`, for which the double positive events amounted to 14.8% (at 7.7 µM) and 20% under setting [1]. Further, the percent response (vesicle binding) under setting [1] is 106% (inactive) and the percent response (vesicle binding) (response, at 7.7 µM) amounted to 517%.

In the case of `COc1ccc(NC(=O)CN2CCN(S(=O)(=O)c3ccc(Cl)cc3)CC2)cc1`, the double positive events was determined as 31.1% (at 7.7 µM) and 12% under setting [1]. In addition, the percent response (vesicle binding) runs as follows: under setting [1], 124% (inactive); (response, at 7.7 µM) 164%.

Consider `COc1ccc(NC(=O)Nc2ccc(O)c3ccccc23)cc1`, for which the double positive events by setting is: (at 7.7 µM) 5.3%; under setting [1], 10%. Moreover, the percent response (vesicle binding) runs as follows: under setting [1], 103% (active); (response, at 7.7 µM) 35.3%.

For the compound `CCOC(=O)c1c(O)c2cc(Cl)ccc2n(CC)c1=O`, the double positive events is 10.9% (at 7.7 µM) and 12% under setting [1]. Moreover, the percent response (vesicle binding) under setting [1] was 102% (inactive) and the percent response (vesicle binding) (response, at 7.7 µM) stood at 127%.

Take `Cc1cc2ncn(C(=O)N3CCCCCC3)c2cc1C`: the double positive events was 6.8% (at 7.7 µM) and 21.3% under setting [1]. For the same compound, the percent response (vesicle binding) runs as follows: under setting [1], 112% (inactive); (response, at 7.7 µM) 241%.

In turn, `O=C(Nc1ccccc1C(=O)NCc1cccnc1)c1ccccc1Cl` yielded a double positive events (at 7.7 µM) of 25.8% and a double positive events under setting [1] of 14.2%. The percent response (vesicle binding) was 202% (inactive) under setting [1] and 364% (response, at 7.7 µM).

In the case of `COc1ccc(NC(=O)COC(=O)c2cc(Cl)ccc2O)cc1S(=O)(=O)N1CCCCC1`, the double positive events runs as follows: (at 7.7 µM) 27%; under setting [1], 23.1%. Further, the percent response (vesicle binding) runs as follows: under setting [1], 366% (inactive); (response, at 7.7 µM) 227%.

As to `CCOc1ccc(CCNC(=O)CCc2nnc3ccc(N4CCCC4)nn23)cc1OCC`, the double positive events (at 7.7 µM) came to 6.3% and the double positive events under setting [1] is 20%. The percent response (vesicle binding) reads like this: under setting [1], 239% (inactive); (response, at 7.7 µM) 150%.

On to `COc1ccc(/C(O)=C2/C(=O)C(=O)N(Cc3cccnc3)C2c2ccco2)cc1OC` (configuration not stated), for which the double positive events by setting is: (at 7.7 µM) 23.3%; under setting [1], 0.8%. In addition, the percent response (vesicle binding) is, setting by setting: under setting [1], 27% (active); (response, at 7.7 µM) 360%.

As to `Cc1c(C(=O)N(C)Cc2ccccc2)oc2ccc(S(=O)(=O)N3CCCC3)cc12`, the double positive events (at 7.7 µM) stood at 25.6% and the double positive events under setting [1] was 12.7%. Also, the percent response (vesicle binding) was 191% (inactive) under setting [1] and 229% (response, at 7.7 µM).

For `COc1ccc([C@H]2CC(=O)C=C(c3cc(F)ccc3OC)C2)cc1`, the double positive events came out at 19.1% (at 7.7 µM) and 16.3% under setting [1]. The percent response (vesicle binding) reads like this: under setting [1], 198% (inactive); (response, at 7.7 µM) 138%.

Consider `O=C(Nc1nnc(C2=COCCO2)o1)C1CCCCC1`, for which the double positive events worked out at 47.3% (at 7.7 µM) and 23% under setting [1]. Also, the percent response (vesicle binding) is, setting by setting: under setting [1], 200% (inactive); (response, at 7.7 µM) 280%.

With `O=C(NCc1ccncc1)C(=O)NCC(c1ccco1)N1CCN(c2ccccc2F)CC1` (configuration not stated), the double positive events reads like this: (at 7.7 µM) 28.7%; under setting [1], 13.3%. For the same compound, the percent response (vesicle binding) was 251% (inactive) under setting [1] and 276% (response, at 7.7 µM).

For the compound `COc1ccccc1CNC(=O)c1ccc(N(C)S(=O)(=O)c2ccc(C)cc2)cc1`, the double positive events is 17.5% (at 7.7 µM) and 5.4% under setting [1]. The percent response (vesicle binding) is 41.2% (active) under setting [1] and 152% (response, at 7.7 µM).

With `O=C(NC(=S)Nc1nc(-c2ccccc2)cs1)c1cccs1`, the double positive events runs as follows: (at 7.7 µM) 16.9%; under setting [1], 1.5%. The percent response (vesicle binding) runs as follows: under setting [1], 48.9% (active); (response, at 7.7 µM) 238%.

Consider `COc1cc(CNCCc2ccc(S(N)(=O)=O)cc2)ccc1OCC(=O)N1CCCCC1`, for which the double positive events came out at 11.5% (at 7.7 µM) and 19.2% under setting [1]. For the same compound, the percent response (vesicle binding) runs as follows: under setting [1], 229% (inactive); (response, at 7.7 µM) 370%.

In turn, `Cc1cc(F)ccc1S(=O)(=O)N1CCCOC1CNC(=O)C(=O)NC1CCCC1` (configuration not stated) returned a double positive events (at 7.7 µM) of 11.7% and a double positive events under setting [1] of 9.3%. Further, the percent response (vesicle binding) was 255% (inactive) under setting [1] and 451% (response, at 7.7 µM).
